Assay outcomes deposited in PubChem by several laboratories.
A selection: hits, their analogues and other compounds. The true share with any hit is near 32%.
CYP2C9 act: CYP2C9 (human) activation. P11712. actives 1.4% (n = 96,000). activation factor at 5 µM. recombinant CYP2C9, luciferin-H conversion, luminescence; hits give high values; factor 1 = untreated enzyme, 0 = blocked;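 active means activation factor of 2 or more for CYP2C9 at a 5 µM dose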;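 further: 0 = sulfaphenazole-blocked wells and 1 = vehicle-only wells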
Target sequence (P11712 whole entry, looked up): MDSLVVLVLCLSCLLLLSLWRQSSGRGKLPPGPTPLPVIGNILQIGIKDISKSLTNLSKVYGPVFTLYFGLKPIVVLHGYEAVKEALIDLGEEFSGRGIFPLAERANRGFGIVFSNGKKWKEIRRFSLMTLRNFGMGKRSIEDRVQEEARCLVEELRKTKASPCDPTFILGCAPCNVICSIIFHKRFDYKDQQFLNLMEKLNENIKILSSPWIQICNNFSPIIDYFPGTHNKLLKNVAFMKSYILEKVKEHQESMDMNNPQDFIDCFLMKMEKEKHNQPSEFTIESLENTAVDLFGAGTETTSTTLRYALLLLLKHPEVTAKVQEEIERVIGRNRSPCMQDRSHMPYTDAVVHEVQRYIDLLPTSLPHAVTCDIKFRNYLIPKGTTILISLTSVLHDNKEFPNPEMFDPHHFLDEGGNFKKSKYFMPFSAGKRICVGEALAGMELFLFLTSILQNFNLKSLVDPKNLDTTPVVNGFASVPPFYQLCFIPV
PostGolgi yeast: growth inhibition of a yeast mutant, post-Golgi transport screen. post-Golgi transport phenotypic cell assay. inhibition, % at 10 µM. actives 0.9% (n = 98,000). AID 739;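 further: yeast cells grown in 1536-well plates; yeast grown about 18 h at 30C before absorbance read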
CYP2C9 inh: blocks human cytochrome P450 2C9; P11712; CYP2C9 Supersomes, luciferin-H conversion, luminescence; inhibition, % at 5 µM; actives 20% (n = 96,000); AID 777;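 active means blocking of liver enzyme CYP2C9 beyond about 50% at 5 µM, limit read from the data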
CYP2C19 inhib: inhibitors of human CYP2C19; CYP2C19 Supersomes, luciferin-H EGE luminescence, 30 min; inhibition, % at 5 µM; actives 21% (n = 96,000); AID 778;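 active means CYP2C19 inhibition above a set limit at 5 µM in the primary screen, cut at about 50% in these data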;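 further: plate controls were negative control wells for no effect and 2.5 mM tranylcypromine positive control for full effect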
CYP2C19 act: activators of human cytochrome P450 2C19; P33261; recombinant CYP2C19, luciferin-H EGE luminescence; hits give high values; 0 = fully inhibited enzyme, 1 = untreated enzyme; activation factor at 5 µM; 96,000 tested, under 10 active; AID 1025;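 active means activation factor of at least 2 at 5 µM in the primary screen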;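 further: 0 = wells with 2.5 mM tranylcypromine and 1 = vehicle-only wells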
PostGolgi ctrl: inhibits growth of the yeast control strain | efflux-deficient yeast background strain, growth absorbance A615, 16 h | inhibition, % at 10 µM | actives 5% (n = 98,000)
The depositor's hits bear a star. Unless noted, no stated cut-off is given here; in the data, active means inhibition above about 30%; inactive means the rest.

Screening CS(=O)(=O)c1ccc2nc(NC(=O)CN3CCN(Cc4ccccc4)CC3)sc2c1 returned CYP2C9 act 0.7, PostGolgi yeast 5.1, CYP2C9 inh 29.9, CYP2C19 inhib 65.3*, CYP2C19 act 0.3 and PostGolgi ctrl 7.8.
For O=C1C(O)CC2c3ccccc3CC3(CCCC3)N12 (stereo not given) the results were CYP2C9 act 0.8, PostGolgi yeast -7.8, CYP2C9 inh 16.3, CYP2C19 inhib 1.9, CYP2C19 act 1 and PostGolgi ctrl -13.6.
COCCN1C(=O)c2ccc(C(=O)O)cc2C1=O was read as CYP2C9 act 0.5, PostGolgi yeast 0.1, CYP2C9 inh 54.7*, CYP2C19 inhib 14.7, CYP2C19 act 0.9 and PostGolgi ctrl -4.3.
Screening Cc1ccc2cc(C(c3nnnn3C3CCCC3)N(Cc3ccco3)Cc3cccs3)c(=O)[nH]c2c1 (stereo not given) returned CYP2C9 act 0.6, PostGolgi yeast -1.9, CYP2C9 inh 41.6, CYP2C19 inhib 48.7, CYP2C19 act 0.5 and PostGolgi ctrl 12.9.
COc1ccc(-c2c(-c3ccc(O)cc3O)n[nH]c2C)cc1OC was read as CYP2C9 act 0.1, PostGolgi yeast 8.5, CYP2C9 inh 92.4*, CYP2C19 inhib 99.6*, CYP2C19 act 0 and PostGolgi ctrl 3.1.
`COc1ccc(CNC(=O)CN(C(=O)CCC(=O)Nc2ccccn2)c2ccccc2OC)cc1` gave CYP2C9 act 0.4, PostGolgi yeast 0.2, CYP2C9 inh 63.6*, CYP2C19 inhib 43.9, CYP2C19 act 0.6 and PostGolgi ctrl 7.6.
Screening CCCCS(=O)CC(CS(=O)CCCC)OC(=O)c1ccc(C)cc1 (stereo not given) returned CYP2C9 act 1.1, PostGolgi yeast -4.2, CYP2C9 inh -5.5, CYP2C19 inhib -7.3, CYP2C19 act 1.1 and PostGolgi ctrl 2.1.
Screening COCCN(CC(=O)NC1CCCCC1)C(=O)c1csnn1 returned CYP2C9 act 1.1, PostGolgi yeast 2.6, CYP2C9 inh -10.1, CYP2C19 inhib -8.3, CYP2C19 act 1.1 and PostGolgi ctrl 1.1.
Screening CCOc1ccc2[nH]c(=O)c(C(c3nnnn3Cc3ccco3)N3CCCC(C)C3)cc2c1 (stereo not given) returned CYP2C9 act 0.2, PostGolgi yeast -12.2, CYP2C9 inh 78.6*, CYP2C19 inhib 95.9*, CYP2C19 act 0 and PostGolgi ctrl 26.1.
Screening CC(=O)Nc1sc2c(c1CN1CCN(c3ccccn3)CC1)CCCC2 returned CYP2C9 act 0.7, CYP2C9 inh 31.1, CYP2C19 inhib 82.1* and CYP2C19 act 0.2.
`CCNC(=S)NNC(=O)c1cc(-c2cccc(OCC)c2)nc2ccccc12` gave CYP2C9 act 0.2, PostGolgi yeast -5.6, CYP2C9 inh 84.1*, CYP2C19 inhib 37.6, CYP2C19 act 0.6 and PostGolgi ctrl 9.8.
COc1ccc(OCc2nn3c(-c4ccco4)nnc3s2)cc1 was read as CYP2C9 act 0.4, PostGolgi yeast 22.4, CYP2C9 inh 59.3*, CYP2C19 inhib 57.0*, CYP2C19 act 0.4 and PostGolgi ctrl 4.3.
For O=C(c1cc(-c2ccc(Cl)c(Cl)c2)on1)N1CCN(c2ccccc2)CC1 the results were CYP2C9 act 1, PostGolgi yeast -13.4, CYP2C9 inh 3.5, CYP2C19 inhib -6.0, CYP2C19 act 1.1 and PostGolgi ctrl 8.9.
Screening Cn1cc(CNC(=O)COc2ccc(Cl)cc2Cl)cn1 returned CYP2C9 act 1, PostGolgi yeast 20.9, CYP2C9 inh 1.8, CYP2C19 inhib 89.3*, CYP2C19 act 0.1 and PostGolgi ctrl 2.6.
For Cc1ccc(NC2=NCC(=O)N2CCc2ccccc2)cc1C the results were CYP2C9 act 0.5, PostGolgi yeast 6.8, CYP2C9 inh 49.9, CYP2C19 inhib 98.0*, CYP2C19 act 0 and PostGolgi ctrl 13.8.
For Cc1noc(C)c1C(=O)Nc1ccc2c(c1)CCC2 the results were CYP2C9 act 1.1, PostGolgi yeast 5.4, CYP2C9 inh -7.9, CYP2C19 inhib 7.5, CYP2C19 act 0.9 and PostGolgi ctrl 19.5.
For O=C1N=C(N2CCCCC2)SC1=C1CCCCC1 the results were CYP2C9 act 0.8, PostGolgi yeast 5.0, CYP2C9 inh 19.0, CYP2C19 inhib 40.3, CYP2C19 act 0.6 and PostGolgi ctrl 1.6.
For COCCn1c(C)cc(C(=O)CSc2nc3ccccc3c(=O)[nH]2)c1C the results were CYP2C9 act 1.8, PostGolgi yeast 1.6, CYP2C9 inh -79.6, CYP2C19 inhib 25.4, CYP2C19 act 0.7 and PostGolgi ctrl 8.2.
Cc1ccc(S(=O)(=O)N2CCN(C(=O)CN3CCN(C)CC3)C2)cc1 was read as CYP2C9 act 0.9, PostGolgi yeast 2.1, CYP2C9 inh 6.4, CYP2C19 inhib 0.5, CYP2C19 act 1 and PostGolgi ctrl 21.6.
Nc1nnn(Cc2ccccc2)n1 was read as PostGolgi yeast 3.1 and PostGolgi ctrl 2.5.
For CC(C)(C)n1nnnc1C(c1cccnc1)N1CCN(C(=O)c2ccco2)CC1 (stereo not given) the results were PostGolgi yeast 3.9 and PostGolgi ctrl -0.7.
Screening Clc1ccc(OCCn2ccnc2)c2ccccc12 returned CYP2C9 act 0.1, PostGolgi yeast 0.2, CYP2C9 inh 90.8*, CYP2C19 inhib 96.6*, CYP2C19 act 0 and PostGolgi ctrl 18.6.
CCC(=O)c1ccccc1OCCSc1nc(C)cc(=O)[nH]1 was read as CYP2C9 act 0.5, PostGolgi yeast 11.1, CYP2C9 inh 45.2, CYP2C19 inhib 72.2*, CYP2C19 act 0.3 and PostGolgi ctrl 2.9.
For Cc1cc(N)n(-c2nc(-c3cccnc3)nc3ccccc23)n1 the results were CYP2C9 act 0.6, PostGolgi yeast -3.7, CYP2C9 inh 36.8, CYP2C19 inhib 6.8, CYP2C19 act 0.9 and PostGolgi ctrl 12.5.
For CCN1C(=O)N(C)C(N(O)C(=O)NC)C1(C)C (stereo not given) the results were CYP2C9 act 1.1, PostGolgi yeast -2.6, CYP2C9 inh -9.7, CYP2C19 inhib -10.4, CYP2C19 act 1.1 and PostGolgi ctrl 4.6.
Screening COc1ccccc1OCC(=O)Nc1ccc(S(=O)(=O)N2CCCCCC2)cc1 returned CYP2C9 act 0.2, PostGolgi yeast -11.9, CYP2C9 inh 79.6*, CYP2C19 inhib 86.5*, CYP2C19 act 0.1 and PostGolgi ctrl 21.0.
`CCOC(=O)c1sc(N)nc1C(C)C` gave CYP2C9 act 0.7, PostGolgi yeast -6.3, CYP2C9 inh 30.4, CYP2C19 inhib 51.8*, CYP2C19 act 0.5 and PostGolgi ctrl 9.4.
For O=C(c1cccc(Cl)c1)N1CCN(Cc2ccncc2)CC1 the results were PostGolgi yeast -6.7 and PostGolgi ctrl -1.1.
COC(=O)C1=C(C)N(c2ccc(OC)c(OC)c2)C(=O)C1 was read as CYP2C9 act 0.3, PostGolgi yeast -1.2, CYP2C9 inh 73.9*, CYP2C19 inhib 18.0, CYP2C19 act 0.8 and PostGolgi ctrl 3.7.
